Measurements taken from PubChem BioAssay.
Records with an inconclusive call do not appear. Calls of active or inactive are those of the source.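 The calls were made as follows, unless noted: active = viability at or below 30% in both replicate assays; inconclusive = viability at or below 30% in just one of the two assays; inactive = the rest.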

Assays:
[1] = Her2 expression decrease, cell viability multiplex – SKBR3 breast tumor cells, AlphaScreen, ATP viability, primary screen (AID 461;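 active = Her2 level under about 52% in both replicate screens, with viability over 70% of control, limit read from the data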;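 as to Her2 level: lower value means less Her2 protein in the cells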;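 as to viability: percent of carrier control wells set as 100% viability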); settings: SKBR3 Her2 protein level, 18-24 h, measured here: SKBR3 viability, ATP luminescence, at 10 µM
[2] = molecular target: Receptor tyrosine-protein kinase erbB-2 (Homo sapiens) (UniProt P04626); experiment: as above; settings: 18-24 h, at 10 µM, stronger effect = lower value
Sequence of Receptor tyrosine-protein kinase erbB-2 (Homo sapiens) (P04626 whole entry, looked up): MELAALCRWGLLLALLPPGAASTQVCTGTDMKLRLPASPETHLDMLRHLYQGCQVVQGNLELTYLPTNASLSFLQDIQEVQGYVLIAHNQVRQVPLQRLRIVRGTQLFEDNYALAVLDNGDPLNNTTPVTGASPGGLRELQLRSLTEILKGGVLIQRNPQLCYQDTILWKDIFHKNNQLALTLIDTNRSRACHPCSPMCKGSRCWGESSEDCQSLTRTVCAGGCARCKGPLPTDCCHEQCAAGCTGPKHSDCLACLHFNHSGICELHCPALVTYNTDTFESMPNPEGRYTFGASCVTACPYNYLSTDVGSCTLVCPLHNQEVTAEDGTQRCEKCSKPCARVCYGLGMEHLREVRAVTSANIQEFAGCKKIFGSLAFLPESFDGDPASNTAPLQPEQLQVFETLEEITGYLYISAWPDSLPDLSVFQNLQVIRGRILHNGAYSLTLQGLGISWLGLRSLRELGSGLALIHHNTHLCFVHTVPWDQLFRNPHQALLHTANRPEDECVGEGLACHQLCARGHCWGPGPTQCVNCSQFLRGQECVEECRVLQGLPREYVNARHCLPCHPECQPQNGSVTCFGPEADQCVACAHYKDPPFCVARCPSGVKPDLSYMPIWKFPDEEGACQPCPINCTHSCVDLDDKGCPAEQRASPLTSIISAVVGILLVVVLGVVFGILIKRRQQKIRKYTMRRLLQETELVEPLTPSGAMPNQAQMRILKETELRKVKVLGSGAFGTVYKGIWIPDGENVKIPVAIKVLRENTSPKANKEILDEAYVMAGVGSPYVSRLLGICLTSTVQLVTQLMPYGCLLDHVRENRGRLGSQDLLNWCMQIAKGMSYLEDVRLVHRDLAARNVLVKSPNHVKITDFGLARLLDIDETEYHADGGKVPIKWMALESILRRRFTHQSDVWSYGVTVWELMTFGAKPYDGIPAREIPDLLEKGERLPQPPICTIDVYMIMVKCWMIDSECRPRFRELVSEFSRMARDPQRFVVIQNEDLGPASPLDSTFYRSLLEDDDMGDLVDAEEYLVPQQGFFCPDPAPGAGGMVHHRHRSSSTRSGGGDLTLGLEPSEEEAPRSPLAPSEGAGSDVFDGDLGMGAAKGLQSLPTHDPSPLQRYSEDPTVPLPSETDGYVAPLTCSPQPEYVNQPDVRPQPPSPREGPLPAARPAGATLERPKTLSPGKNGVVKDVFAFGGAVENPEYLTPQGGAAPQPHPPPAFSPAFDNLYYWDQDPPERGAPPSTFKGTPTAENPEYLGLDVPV

[3] = reduced viability of SK-BR-3 breast cancer cells – cell-based, 24 h, human, pilot screen (AID 572;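 active = viability at or below 10% of carrier control in both of two separate runs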;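 also: compound exposure lasted between 18 and 24 h rather than exactly 24 h; 100% = carrier-treated control wells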); settings: SK-BR-3 viability, CellTiter-Glo luminescence, at 10 µM, stronger effect = lower value
[4] = HUVEC growth inhibition – cell-based, human, primary screen (AID 575); settings: HUVEC proliferation, CellTiter-Glo luminescence, 72 h; at 10 µM; stronger effect = lower value;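 also: 100% = median of untreated cell wells with 0.1% DMSO on each plate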
[5] = H69AR cell proliferation blockers – human, duplicate replicates, primary screen (AID 580;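 active = viability at or under a set limit in both replicates, limit being median viability minus 3 SD, cut at about 48% in these data, passing the limit was not always enough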;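 also: 100% = mean luminescence of untreated wells and 0% = no signal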); settings: H69AR lung tumor cells viability, ATP luminescence, 72 h; at 10 µM; stronger effect = lower value
[6] = MRP1 drug-resistance reversers in H69AR cells – cell-based, doxorubicin co-treatment, pilot screen (AID 601;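 active = viability loss from added drug above about 55%, and viability with drug at most 40%, in both replicates, limit read from the data, passing the limit was not always enough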); settings: CellTiter-Glo, 72 h, at 10 µM; for differential viability (reversal): stronger effect = higher value
[7] = yeast transport mutant growth inhibition pilot in 384-well plates, post-Golgi transport modulator project (AID 636; in the data active = inhibition above about 31%); settings: absorbance 615 nm, about 18 h, stronger effect = higher value
[8] = growth suppression of yeast trafficking mutant, preliminary HTS, modulators of trafficking downstream of Golgi apparatus project, 1536-format plate, OD 615 nm (AID 637; in the data active = inhibition above about 30%); settings: yeast transport mutant growth, absorbance 615 nm, 18 h; stronger effect = higher value
[9] = S. cerevisiae growth inhibition in permissive medium (OD615), pilot counter-assay for S. cerevisiae lifespan shortening project, permissive growth control (AID 705;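 active = growth inhibition above 25% in both replicates, a cutoff set 3 SD above the mean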); settings: OD615, 24 h, at 10 µM, stronger effect = higher value
[10] = S. cerevisiae growth inhibition in restrictive medium, OD615, pilot screen, restrictive growth control, yeast lifespan reduction project (AID 706;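 active = growth inhibition above a set limit, 3 SD over mean compound inhibition, in both replicates, cut at about 43% in these data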;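 also: modified DeaD lifespan yeast strain shifted to restrictive glucose medium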); settings: OD615, 48 h, at 10 µM, stronger effect = higher value
[11] = doxorubicin toxicity protection in MRP-1 cells – H69AR cells, CellTiter-Glo, duplicate, MRP-1 activator project, pilot screen (AID 807;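 active = viability increase at or above a cutoff of the median across tested compounds plus 3 SD, cut at about 8.5% in these data, passing the limit was not always enough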;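 also: compound pretreatment 18-22 h then 72 h combined with doxorubicin; 0% = doxorubicin alone and 100% = vehicle without doxorubicin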); settings: H69AR viability with doxorubicin, CellTiter-Glo luminescence; at 10 µM; stronger effect = higher value
[12] = viability of HCT116 without oncogenic beta-catenin – human colon tumor cells, pilot screen (AID 823;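 active = cell viability at or below a set limit in both duplicate runs, the limit being the all-compound median minus 4 SD, cut at about 23% in these data, passing the limit was not always enough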;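 also: 0% = wells killed by 20 µM Hyamine and 100% = untreated DMSO cell wells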); settings: HCT116 beta-catenin knockout viability, CellTiter-Glo, 60 h; at 10 µM; stronger effect = lower value
[13] = viability of PTEN-null HCT116 cells – cell-based, HCT116 clonal line, CellTiter-Glo, pilot screen (AID 824;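 active = viability at or below 27.92% in each of two runs, the all-compound median minus 4 SD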;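 also: 0% = 20 µM Hyamine control and 100% = vehicle cell control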); settings: HCT116 PTEN-deleted viability, 60 h, at 10 µM, stronger effect = lower value
[14] = RAM pathway blockade in budding yeast – dse1pr::URA3 reporter, 5-FOA selection, pilot screen (AID 869;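 active = inhibition over a set limit, the all-compound mean plus 3 SD, in both replicate runs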;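 also: 0% = DMSO wells with no growth and 100% = 10 µM 1-NA-PP1 with full growth; RAM network block rescues cells from 5-FOA so hits raise OD615 growth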); settings: S. cerevisiae dse1pr::URA3 5-FOA growth, OD615, 2 d; at 10 µM; stronger effect = higher value; strain carries analog-sensitive mutant Cbk1 kinase
[15] = RAM signaling pathway blockade in yeast – S. cerevisiae, Pdr1DBD-CYC8 efflux-inhibited sensitized strain, primary screen (AID 1298;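 active = RAM network inhibition above 8.4% in each of two replicates, 3 SD over the compound average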;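 also: 0% = DMSO untreated cells without growth and 100% = 10 µM 1-NA-PP1 full growth; higher means more yeast growth rescued from 5-FOA killing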); settings: S. cerevisiae cbk1-as DSE1-URA3 strain, 5-FOA growth OD615, 2 d; at 50 µM; stronger effect = higher value
[16] = H69AR cells + 2 uM doxorubicin, measured here: viability with 2 uM doxorubicin, stronger effect = lower value
[17] = H69AR cells, compound alone cytotoxicity

Compound	viability [1]	Her2 level [2]	viability [3]	viability [4]	viability [5]	differential viability (reversal) ([6]; H69AR cells + 2 uM doxorubicin)	viability [6, 16]	viability [6, 17]	inhibition [7]	inhibition [8]	growth inhibition [9]	growth inhibition [10]	viability increase [11]	viability [12]	viability [13]	inhibition [14]	RAM network inhibition [15]
CC(=O)NC(CCS(C)(=O)=O)C(=O)Nc1cccc2ccccc12 (stereo not drawn)	108%	102% (inactive)	108% (inactive)	94% (inactive)	87.5% (inactive)	-10.2% (inactive)	97.7%	87.5%	-1.87% (inactive)	-5.5% (inactive)	-12.6% (inactive)	-14.3% (inactive)	-2.44% (inactive)	103% (inactive)	88.3% (inactive)	1.77% (inactive)	8.64% (inactive)
O=C(c1ccc2nc(N3CCCCC3)sc2c1)N1CCN(c2ccccn2)CC1	87%	102% (inactive)	87% (inactive)	68.1% (inactive)	102% (inactive)	2.3% (inactive)	100%	102%	-1.54% (inactive)	1% (inactive)	2.65% (inactive)	-0.825% (inactive)	0.27% (inactive)	106% (inactive)	98.6% (inactive)	2.38% (inactive)	-1.58% (inactive)
COc1cccc(-c2nc(CS(=O)(=O)CC(=O)N3CCc4ccccc4C3)c(C)o2)c1	93.5%	86.5% (inactive)	93.5% (inactive)	93.3% (inactive)	89.1% (inactive)	6% (inactive)	83.1%	89.1%	-0.67% (inactive)	0.98% (inactive)	2.52% (inactive)	8.9% (inactive)	-2.85% (inactive)	75.5% (inactive)	73.7% (inactive)	1.68% (inactive)	6.29% (inactive)
CC(C)(C)SCCNC(=O)COc1ccccc1	112%	88.5% (inactive)	112% (inactive)	88.4% (inactive)	96.8% (inactive)	11.8% (inactive)	85%	96.8%	-6.22% (inactive)	4% (inactive)	-2.07% (inactive)	4.92% (inactive)	0.03% (inactive)	95.7% (inactive)	96.6% (inactive)	1.81% (inactive)	2.63% (inactive)
CCOC(=O)c1oc2c(CN3CCN(C)CC3)c(O)ccc2c(=O)c1-c1ccccc1OC	94%	110% (inactive)	94% (inactive)	99.5% (inactive)	93.1% (inactive)	-0.225% (inactive)	93.3%	93.1%	0% (inactive)	0.5% (inactive)	-13% (inactive)	-15.5% (inactive)	-1.3% (inactive)	103% (inactive)	94% (inactive)	3.98% (inactive)	1.2% (inactive)
Cn1cccc1Cc1nnc(SCC(=O)NCC2CCCO2)n1-c1ccc(F)cc1 (stereo not drawn)	97.5%	90% (inactive)	97.5% (inactive)	106% (inactive)	91% (inactive)	0.18% (inactive)	90.9%	91%	-4.93% (inactive)	-2.33% (inactive)	-11.2% (inactive)	-5.59% (inactive)	-1.1% (inactive)	108% (inactive)	94.7% (inactive)	0.02% (inactive)	6.15% (inactive)
Cc1ccc(C)c(S(=O)(=O)n2cnc3ccccc32)c1	96.5%	87.5% (inactive)	96.5% (inactive)	109% (inactive)	99% (inactive)	7.94% (inactive)	91.1%	99%	-0.13% (inactive)	30.2% (active)	-18% (inactive)	-20.2% (inactive)	0.98% (inactive)	95.2% (inactive)	97.6% (inactive)	2.08% (inactive)	2.15% (inactive)
COc1ccc(C2CC(c3ccc(Cl)cc3Cl)Nc3nc(N)nn32)cc1 (stereo not drawn)	94%	92% (inactive)	94% (inactive)	115% (inactive)	94% (inactive)	3.8% (inactive)	90.2%	94%	-1.67% (inactive)	-0.5% (inactive)	12.9% (inactive)	31.5% (inactive)	0.19% (inactive)	85.3% (inactive)	73.3% (inactive)	2.17% (inactive)	8.01% (inactive)
COc1ccccc1S(=O)(=O)Cc1ccc(C(=O)N2CCN(c3ccc(C)cc3)C(C)C2)o1 (stereo not drawn)	82.5%	64.5% (inactive)	82.5% (inactive)	52.4% (inactive)	7.92% (active)	-48.4% (inactive)	56.3%	7.92%	-1.07% (inactive)	1.64% (inactive)	4.27% (inactive)	-15.2% (inactive)	-6.26% (inactive)	43.2% (inactive)	36.8% (inactive)	0.41% (inactive)	5.28% (inactive)
